The campaign covered roughly 69,000 compounds. About 8,600 (12%) showed an effect of 50% or more. Shown is part of a subset that was picked to be rich in strong results.

This assay concerns Plasmodium berghei. Briefly: Screen against P. berghei liver stage (PbLuc), transformed with Luciferase, at 10uM. It counts as functional, HepG2. Conditions: tested at 10 uM.
On to `Cc1cc(C2CCCN(C(=O)COc3cc(C)on3)C2)n[nH]1` (stereo not drawn), for which the INHIBITION is listed as -23.8%.

Turning to `CN(CCCO)C(=O)c1ccc2c(c1)nc(N1CC[C@H](O)C1)n2C`, the INHIBITION came to -17.7%.

In the case of `Cn1ncc2c(=O)[nH]c(CN(Cc3ccco3)C3CCCC3)nc21`, the INHIBITION worked out at 54.3%.

As to `CC(=O)Nc1ccc(-n2ccc3nc(N4CCCC4)ncc3c2=O)cc1`, the INHIBITION was found to be 80.5%.

For the compound `c1ccc(O[C@@H]2CN(Cc3nccs3)[C@@H]3CCCO[C@@H]32)nc1`, the INHIBITION is listed as 27.6%.

Regarding `NC(=O)c1cccc(CS(=O)(=O)CC(O)Cn2cccn2)c1` (stereo not drawn), the INHIBITION is on record as 4.41%.

In the case of `CC1CN(C)CCN1C(=O)NCCCn1ccnc1` (stereo not drawn), the INHIBITION is on record as 60.1%.

Consider `CC(NC(=O)c1ccnc(C2CC2)n1)C1(N2CCOCC2)CCCC1` (stereo not drawn), for which the INHIBITION came to -20.3%.

As for `Cc1cc(-c2cnc(NCc3ccncc3)nc2C(C)C)on1`, the INHIBITION worked out at 94.1%.

Consider `C[C@@H]1C[C@H](C(F)(F)F)n2nc(C3CCN(S(C)(=O)=O)CC3)cc2N1`, for which the INHIBITION is on record as 1.5%.

As to `CC(c1ccccc1)N(C)C(=O)CN1CCN(c2cnccn2)CC1` (stereo not drawn), the INHIBITION is recorded as 47.2%.

Take `CN1CCCN(C(=O)c2ccn3ccnc3c2)CC1`: the INHIBITION worked out at -60.7%.

For `Cc1ccc(CCC(C)NC2CCN(C(N)=O)CC2)cc1` (stereo not drawn), the INHIBITION is -4.15%.

As for `Cn1ccnc1CN1CCC2(CC1)CC(N1CCCC1)c1ccccc12` (stereo not drawn), the INHIBITION is 24.6%.

For `O=C(CCn1cccc1)N1CCc2[nH]nc(COc3ccccc3)c2C1`, the INHIBITION was 34.7%.

For the compound `Cc1nc(CN2CCC3(CCN(Cc4nccn4C)CC3)C2=O)cs1`, the INHIBITION is given as -11.2%.

Regarding `CC(C)N1CCc2ncn(C(C)C)c2C1C(=O)NCCN1CCCC1` (stereo not drawn), the INHIBITION was determined as 30.5%.

In the case of `COc1ccccc1CN(CC1CCCO1)C(=O)c1cc(C)n[nH]1` (stereo not drawn), the INHIBITION was -11.3%.

For the compound `Cc1cc(C)n(CC2CCCCN2C(=O)c2ccsc2)n1` (stereo not drawn), the INHIBITION was found to be -3.2%.

Regarding `COc1cc(Oc2ccc(C(F)(F)F)cn2)ccc1CN1CCCC1`, the INHIBITION is recorded as 91.5%.

Regarding `CCN(CC)CCNC(=O)c1cnc(-c2ccccc2)nc1`, the INHIBITION amounted to -8.07%.

In the case of `O=C1NCCN(CC2CC2)C12CCN(Cc1ccccc1)CC2`, the INHIBITION stood at 47.4%.

Take `COc1cccc(CNC(=O)CCC2=Nc3ccccc3S(=O)(=O)N2)c1`: the INHIBITION is reported as 57%.

As to `CCOCC(O)CN1CCN(C(=O)c2ccccc2F)CC1` (stereo not drawn), the INHIBITION was -35.7%.

`Cc1nc(CN2CCC3(CCN(c4ncc(F)cn4)C3)C2=O)cs1` (stereo not drawn): the INHIBITION is -23.7%.

For `Cc1cnn(CC(C)NCc2ccc(OCc3nccn3C)cc2)c1` (stereo not drawn), the INHIBITION is recorded as -34%.

Take `Cn1c(CO)nnc1SCc1c(F)cccc1Br`: the INHIBITION was 15.5%.

With `CC(C)c1nccn1C1CCCN(C(=O)C2=NN(C)C(=O)CC2)C1` (stereo not drawn), the INHIBITION was 14.4%.

As for `Cc1ccc(Br)cc1C(=O)Nc1cc(C(N)=O)n(C)c1`, the INHIBITION is recorded as -20.2%.

In the case of `Cc1cnn(CC2CCCN2Cc2cc(=O)n3cccc(C)c3n2)c1` (stereo not drawn), the INHIBITION is given as 42.9%.

Take `O=C(CCc1ccccc1)N1CCn2cc(CN3CCCC3)nc2C1`: the INHIBITION came to 41.4%.

As for `CN(C)C(=O)NCc1cc(=O)n2c(n1)CN(Cc1ccoc1)CCC2`, the INHIBITION is recorded as 5.41%.

Consider `Cc1ncc2c(n1)CCCC2NC(=O)c1cnn(Cc2ccccc2)c1` (stereo not drawn), for which the INHIBITION was determined as 26.4%.

Take `CN(C)CCN1C[C@@H]2CN(C(=O)C3CCOC3)C[C@@H]2C1=O` (stereo partly drawn): the INHIBITION is 12.7%.

Consider `Cc1ccc(NCc2cncc3c2CCN(Cc2ccccn2)C3)nn1`, for which the INHIBITION is given as -30.7%.

With `OCc1cc2ccccc2nc1N1CCCC1`, the INHIBITION is recorded as 16.8%.

For the compound `CC(C)CNC(=O)CN(C)S(C)(=O)=O`, the INHIBITION is listed as 40.7%.

Regarding `Cc1nnc(N2C[C@H](OCC3CCCC3)[C@H]3OCCC[C@H]32)s1`, the INHIBITION came to -34.7%.

`O=C(c1ccnc(N2CCOC(C(F)(F)F)C2)c1)N1CCOCC1` (stereo not drawn): the INHIBITION was 12.7%.

For `CCc1cc(C(=O)N2CCCn3nc(CCC(=O)O)cc3C2)cs1`, the INHIBITION amounted to 22.8%.

For `Cc1ccc(NC2CCN(C(=O)c3c(C)oc(C)c3C)CC2)nn1`, the INHIBITION was 9.365%.

Turning to `CC(C)(C)C(=O)NS(=O)(=O)c1ccc(C#N)cc1C(F)(F)F`, the INHIBITION was 39.2%.

As for `CC(=O)N1CC2(CCN(Cc3ccc(Cl)cc3)C2)Cc2ccccc21` (stereo not drawn), the INHIBITION is 57.3%.

For `NS(=O)(=O)c1cnc(NCC2(c3ccccc3)CCC2)s1`, the INHIBITION is listed as 9.37%.

For `CN(Cc1nccn1C)C(=O)c1cccc(CCC(C)(C)O)c1`, the INHIBITION was 39.4%.

Regarding `O=C(NC1CC1)[C@H]1COC[C@H]2CN(c3ncc(F)cn3)C[C@H]21`, the INHIBITION is on record as 58.5%.

Consider `O=C(c1cnc2c(cnn2C2CCCC2)c1)N1CCN(CCO)CC1`, for which the INHIBITION is recorded as 24%.

Consider `CC(=O)Nc1cccc(C(=O)N2CCc3c(nc(N(C)C)[nH]c3=O)C2)c1`, for which the INHIBITION is on record as 41.5%.

Take `CC(C)c1nc(O)c2nnn(C[C@H]3CCCN(Cc4cccs4)C3)c2n1`: the INHIBITION is given as 2.55%.

Consider `CC(C)Cc1noc(CN2CCCC2c2noc(C3CC3)n2)n1` (stereo not drawn), for which the INHIBITION was determined as -31.5%.

As to `CN(C)c1ccc(CN2C[C@@H]3CC[C@H]2CN(C2CCOCC2)C3)cn1`, the INHIBITION turned out to be 53.5%.

For `CCN(CC)C(=O)Cn1c(-c2ccc(Cl)cc2)nc(C)c(CCO)c1=O`, the INHIBITION is given as -21.8%.

Take `CCCc1ccc(CN2CCC3(CCC(=O)N(C(C)C(=O)O)C3)CC2)o1` (stereo not drawn): the INHIBITION stood at 1.74%.

On to `N#Cc1cccnc1N1CCCN(C(=O)CCn2cncn2)CC1`, for which the INHIBITION is 14.1%.

On to `Cc1cc2n(n1)CC(CNCCc1cnn(C)c1)CN2` (stereo not drawn), for which the INHIBITION was found to be 54.3%.

In the case of `Cc1cc(-c2cnc(NC3CCCCC3)nc2-c2ccco2)on1`, the INHIBITION is listed as 60.5%.

For `CO[C@H]1CCN(C(=O)c2cc(C)on2)[C@H]1Cc1ccncc1`, the INHIBITION amounted to -15.9%.

Turning to `C[C@@H]1CN(Cc2cccc(F)c2)C[C@]12CCN(Cc1cccnc1)C2=O`, the INHIBITION is -13.4%.

For `CCC(CCNCc1cnc(C2CCC2)s1)N1CCCC1=O` (stereo not drawn), the INHIBITION was 53.4%.

In the case of `CCn1cc(CNc2ccc(N(C)CCOC)cn2)cn1`, the INHIBITION is listed as 57.2%.

`COc1c(CNC2CCOc3c(Cl)cccc32)c(C(C)C)nn1C` (stereo not drawn): the INHIBITION is -69%.

On to `CCOc1ncccc1C(=O)N1CCCC(n2nc(C)cc2C)C1` (stereo not drawn), for which the INHIBITION is 0.0996%.

Regarding `Cc1cc(C)c(C(=O)Nc2cccc(CN3CCC(CO)CC3)c2)o1`, the INHIBITION amounted to -30%.

`CCn1cnnc1CCNC(=O)c1ccc(Br)cc1F`: the INHIBITION is listed as 25.5%.

With `CC(c1cccc(-c2ncccc2C#N)c1)N(C)C` (stereo not drawn), the INHIBITION was 19.3%.

As for `CN(C)C(C(=O)N1CCCC1)c1ccccc1F` (stereo not drawn), the INHIBITION is 29.7%.

`CC(C)c1nc(CN(C)Cc2ncccc2C(=O)O)cs1`: the INHIBITION is 15.7%.

Turning to `CCCN1CCN(CC(O)c2ccc(OC(F)(F)F)cc2)CC1` (stereo not drawn), the INHIBITION is on record as 33.7%.

The values are drawn from ChEMBL document CHEMBL4513216, “Probing the Open Global Health Chemical Diversity Library for Multistage-Active Starting Points for Next-Generation Antimalarials” (ACS Infect Dis, 2020).
